Compound activity as filed in PubChem BioAssay.
ATXN viability = Viability Counterscreen for Primary qHTS for Inhibitors of ATXN expression. S2 cells (HEK-293 line with an ATXN2-luciferase reporter) viability, CellTiter-Fluor protease fluorescence, 24 h. Potency, µM (series often up to 56.7 µM), most hits filed as cytotoxic. 400,000 compounds, 0.49% hits. AID 651635, 2014; further: nearly all actives have a fitted effect of over 40% in size
HepG2 tox-1 = qHTS for Inhibitors of TGF-b: Cytotox Counterscreen; HepG2 CAGA-GFP viability, ATP luminescence, 18 h; Potency, µM (doses to about 46.1 µM), most hits filed as cytotoxic; 410,000 compounds, 0.76% hits; AID 588856, 2011
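CellTiter-Glo luminescence gave cytotoxicity after 18 hours at 37 degrees C. The cells were HepG2 CAGA-GFP in 1% FBS DMEM, stimulated with 500 pg/mL TGF-beta after compound addition. %Activity was normalised to no-cell wells (complete cell-killing) and DMSO (no toxicity), and curves were fitted and classified.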
TGFb inhibitor = qHTS for Inhibitors of TGF-b | HepG2 CAGA-GFP TGF-b/SMAD3 reporter, GFP fluorescence, 18 h; TGF-beta stimulated, 500 pg/mL final | Potency, µM (titrated, usually from 46.1 µM), hits mostly inhibitors | 410,000 compounds, 1.2% hits; further: nearly all actives have a fitted effect of over 65% in size
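Cell-based qHTS in HEPG2 carrying a CAGA-GFP Smad reporter; compounds added before 500 pg/mL final TGF-beta, 18 h incubation at 37 degrees C, GFP fluorescence quantified per cell by imaging cytometry.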
Nrf2 block = Nrf2 qHTS screen for inhibitors. Potency, µM (top dose mostly 46 µM), usual class: inhibitors. 360,000 compounds, 2.1% hits. A549 ARE-Fluc reporter, luciferase luminescence, 18-24 h; further: nearly all actives have a fitted effect of over 60% in size
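Nrf2 activity is the BugLite luminescence, read 15 min after reagent at room temperature, following CellTiter-Fluor cytotoxicity readout (30 min, 37C). Compound titrations were applied for 18-24 h to 5000 A549 ARE_Fluc cells/well in 5% FBS OPTI-MEM.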
A549 tox-1 = Nrf2 qHTS screen for inhibitors: counterscreen for cytotoxicity. A549 ARE-Fluc cells, CellTiter-Fluor viability, 18-24 h. Potency, µM (top dose mostly 46 µM), hits mostly inhibitors. 390,000 compounds, 0.16% hits. AID 504648, 2011
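A549 ARE-Fluc cells in 5% FBS OPTI-MEM, 5000 cells/well, rested 2 h then exposed to compounds in concentration-response for 18-24 h at 37 °C. Viability by CellTiter-Fluor fluorescence (Ex 405/Em 525) after 30 min; luciferase luminescence (BugLite, 15 min, RT) read afterwards.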
ATXN2 expr inh = Primary qHTS for Inhibitors of ATXN expression. AID 1745845, 2022. HEK-293 ATXN2-luciferase reporter, luminescence, 24 h. Potency, µM (top dose mostly 57 µM), usual class: inhibitors. 360,000 compounds, 0.72% hits; further: nearly all actives have a fitted effect of over 55% in size
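qHTS (up to 57 uM final) was run with 24 h compound exposure of reporter cells at 37 °C. Each well was multiplexed: SteadyGlo luminescence measured ATXN2-luciferase expression after a fluorogenic Gly-Phe-AFC viability readout (25 uM final).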
FLuc enzyme inh = Nrf2 qHTS screen for inhibitors: Purified Fluc Biochemical Counterscreen for Hit Validation | AID 720522, 2013 | purified firefly luciferase, luminescence inhibition | shares compounds with Nrf2 block | Potency, µM (doses to about 57.5 µM), most hits filed as inhibitors | 1,400 compounds, 4% hits; further: nearly all actives have a fitted effect of over 65% in size
Target sequence (P08659 whole entry, looked up): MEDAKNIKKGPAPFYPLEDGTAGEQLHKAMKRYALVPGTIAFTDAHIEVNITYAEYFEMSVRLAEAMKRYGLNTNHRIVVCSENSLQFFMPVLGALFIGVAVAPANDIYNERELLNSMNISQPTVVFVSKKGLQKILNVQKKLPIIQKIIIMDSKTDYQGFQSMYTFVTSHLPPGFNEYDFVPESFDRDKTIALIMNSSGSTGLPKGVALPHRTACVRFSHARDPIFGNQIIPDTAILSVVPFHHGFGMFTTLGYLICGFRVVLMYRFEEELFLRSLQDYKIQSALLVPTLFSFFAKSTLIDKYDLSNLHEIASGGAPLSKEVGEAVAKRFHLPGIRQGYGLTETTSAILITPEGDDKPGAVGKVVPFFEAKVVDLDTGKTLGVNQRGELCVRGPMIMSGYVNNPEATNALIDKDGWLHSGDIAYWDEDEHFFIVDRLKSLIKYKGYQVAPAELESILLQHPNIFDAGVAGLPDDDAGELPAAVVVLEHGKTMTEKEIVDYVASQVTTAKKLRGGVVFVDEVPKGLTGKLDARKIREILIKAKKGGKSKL
A549 tox-2 = Nrf2 qHTS screen for inhibitors: A549 ARE-Fluc Cytotoxicity Counterscreen for Hit Validation | shares compounds with Nrf2 block | A549 ARE-Fluc cells, cytotoxicity counterscreen | Potency, µM (doses to about 46.1 µM), hits mostly inhibitors | 1,400 compounds, 2% hits | AID 720523, 2013;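 further: cells exposed to compounds for 18 to 24 hours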
Nrf2 ARE inh = Nrf2 qHTS screen for inhibitors: Nrf2 A549 ARE-Fluc Confirmation Assay for Hit Validation. 1,400 compounds, 74% hits. shares compounds with Nrf2 block. A549 ARE-firefly luciferase reporter, luminescence. Potency, µM (series often up to 46.1 µM), actives largely listed as inhibitors. AID 720524, 2013; further: nearly all actives have a fitted effect of over 65% in size
TGFb CAGA inh = qHTS for Inhibitors of TGF-b: Confirmation of Cherry Picks. shares compounds with TGFb inhibitor. HepG2 CAGA-GFP TGF-b reporter, GFP fluorescence, 18 h; cells stimulated with TGF-beta, 500 pg/mL. Potency, µM (top dose mostly 46.1 µM), usual class: inhibitors. 1,600 compounds, 63% hits. AID 720534, 2013; further: nearly all actives have a fitted effect of over 65% in size
HepG2 tox-2 = qHTS for Inhibitors of TGF-b: Cytotox Counterscreen for Cherry Picks. shares compounds with TGFb inhibitor. HepG2 CAGA-GFP viability, ATP luminescence, 18 h; cells stimulated with TGF-beta, 500 pg/mL. Potency, µM (top dose mostly 46.1 µM), usual class: inhibitors. 1,600 compounds, 27% hits; further: nearly all actives have a fitted effect of over 70% in size
CCL64 TGFb inh = qHTS for Inhibitors of TGF-b: CCL64 Cells Orthogonal Assay for Cherry Picks. AID 720536, 2013. Potency, µM (titrated, usually from 46.1 µM), hits mostly inhibitors. CCL64 CAGA-GFP reporter, TGF-b stimulated, GFP fluorescence, 18 h. shares compounds with TGFb inhibitor. 1,600 compounds, 41% hits; further: nearly all actives have a fitted effect of over 65% in size
TGFb COP inh = qHTS for Inhibitors of TGF-b: Hit Validation in HepG2 Cells using COP promoter; shares compounds with TGFb inhibitor; HepG2 COP-GFP TGF-b reporter, GFP fluorescence, 18 h; cells stimulated by added recombinant TGF-beta; Potency, µM (titrated, usually from 46.1 µM), actives largely listed as inhibitors; 1,600 compounds, 3% hits; AID 720537, 2013; further: nearly all actives have a fitted effect of over 70% in size
Each line names hits and unclear results; the compound was inactive in the other large screens (follow-up assays come after a bar, where shown). This is a sample that favours compounds with a hit; in the whole collection about 3.8% have one here. The call rests on the fitted dose curve; in most records, active means well fitted curve in the direction sought with a large enough effect; inconclusive means small, poorly fitted or top-dose-only effect, or another doubt; inactive means no such curve, though single readings can be large; an effect the other way counts as inactive or inconclusive.

Cc1cc(C)c(CN2CCN(C(=O)Cn3cnc4c(OCc5ccccc5)ncnc43)CC2)c(C)c1	ATXN viability inconclusive, TGFb inhibitor 13µM, Nrf2 block 3.7µM | FLuc enzyme inh inactive | A549 tox-2 inactive | Nrf2 ARE inh 6.5µM | TGFb CAGA inh 3.7µM | HepG2 tox-2 inconclusive | CCL64 TGFb inh inconclusive | TGFb COP inh inactive
Cc1onc(-c2c(F)cccc2Cl)c1C(=O)Nc1nnc(C(F)(F)F)s1	ATXN viability inconclusive, TGFb inhibitor 18µM, Nrf2 block 1.5µM, A549 tox-1 inconclusive, ATXN2 expr inh inconclusive | FLuc enzyme inh inactive | A549 tox-2 inactive | Nrf2 ARE inh 0.12µM | TGFb CAGA inh 21µM | HepG2 tox-2 inconclusive | CCL64 TGFb inh inconclusive | TGFb COP inh inactive
C[C@]12CCC(=O)C=C1CC[C@@H]1[C@@H]2[C@@H](O)C[C@@]2(C)[C@H]1CC[C@]2(O)C(=O)CO	Nrf2 block 0.029µM | FLuc enzyme inh inactive | A549 tox-2 inconclusive | Nrf2 ARE inh 0.29µM
COC(=O)NC1CC2C=CC1C1C=CC21 (centres undefined)	none (no result: Nrf2 block, A549 tox-1, ATXN2 expr inh)
O=C(CC(c1cccs1)N1Cc2ccccc2C1=O)Nc1ccccc1 (centres undefined)	none
NS(=O)(=O)c1ccc(CCNC(=O)c2ccc3nc(CCc4ccccc4)oc3c2)cc1	none (no result: ATXN viability, Nrf2 block, ATXN2 expr inh)
c1ccc(-c2csc3ncnc(NCC4COc5ccccc5O4)c23)cc1 (centres undefined)	ATXN viability inconclusive, TGFb inhibitor 3.5µM, Nrf2 block 1.6µM, ATXN2 expr inh inconclusive | FLuc enzyme inh inactive | A549 tox-2 inactive | Nrf2 ARE inh 1.2µM | TGFb CAGA inh 2.6µM | HepG2 tox-2 inconclusive | CCL64 TGFb inh 15µM | TGFb COP inh inactive
